According to PubChem BioAssay (NCATS):
Inconclusive results are not listed. Active and inactive are the calls of the source. Unless noted, calls come from the whole dose curve; as a rule, active = well fitted curve in the direction sought with a large enough effect; inconclusive = small, poorly fitted or top-dose-only effect, or another doubt; inactive = no such curve, though single readings can be large; an effect the other way counts as inactive or inconclusive.

Assays:
[1] = Cell Viability - BJ (AID 421; calls by dose curve;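 note: potency is the fitted concentration of half-maximal effect; cells exposed to compound for 40 hours at 37 °C before readout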); conditions: BJ fibroblast viability, qHTS
How it was run: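 Cytotoxicity in human BJ foreskin fibroblasts is scored as loss of cellular ATP after a 40-hour exposure, measured by luciferase luminescence. Controls are DMSO and 100 uM tamoxifen.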

[2] = Cell Viability - Jurkat (AID 426;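 active = dose-dependent loss of cell ATP signal giving a full or clear fitted curve, ranked by lower potency value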; note: potency is the fitted concentration of half-maximal effect); conditions: qHTS
How it was run: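 Jurkat (clone E6-1, human T-cell leukemia) cells, 5000/well in complete medium, were exposed to compound for 40 hr at 37 °C. Viability was read as intracellular ATP by CellTiter-Glo luminescence; AC50 came from Hill fits of concentration-response data.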

[3] = Cell Viability - HepG2 (AID 433; calls by dose curve;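 note: potency is the fitted concentration of half-maximal effect; potency for ATP loss meaning cytotoxicity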); conditions: qHTS
How it was run: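 Cytotoxicity read as ATP loss (CellTiter-Glo luminescence) after 40 hr compound exposure of HepG2, 1500 cells/well, 37 °C. AC50 by Hill equation; 0% set by DMSO, 100% inhibition by 100 uM tamoxifen.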

[4] = Cell Viability - MRC5 (AID 434; calls by dose curve;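 note: potency is the fitted concentration of half-maximal effect; potency reflects cytotoxicity seen as loss of intracellular ATP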); conditions: MRC5 lung fibroblast viability, qHTS
How it was run: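 MRC5 normal human lung fibroblasts (1500/well) were treated with compounds for 40 hr at 37 °C in complete medium, and viable cells were measured as intracellular ATP by CellTiter-Glo luminescence. AC50 came from Hill fits, normalized to DMSO and 100 uM tamoxifen.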

[5] = Cell Viability - SK-N-SH (AID 435; calls by dose curve; note: potency is the fitted concentration of half-maximal effect); conditions: SK-N-SH neuroblastoma cell viability qHTS
How it was run: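 qHTS cytotoxicity: CellTiter-Glo ATP luminescence after 40 h compound exposure of human neuroblastoma SK-N-SH cells at 37 °C. AC50 derived by Hill-equation fitting, with DMSO as basal and 100 uM tamoxifen as full inhibition.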

[6] = Cell Viability - N2a (AID 540); conditions: N2a mouse neuroblastoma cell viability; at 92.2 µM (top of the series);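 note: plate controls were DMSO alone for no effect and tamoxifen control for full effect; nearly all actives have a fitted effect of over 45% in size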
How it was run: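 Mouse neuroblastoma N2a cells (1500/well) were preincubated 5 hr at 37 °C, then exposed to compounds for 40 hr at 37 °C in complete medium. Viability was read as intracellular ATP by CellTiter-Glo luminescence; AC50 from Hill fits.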

[7] = Cell Viability - NIH 3T3 (AID 541); conditions: NIH 3T3 cell viability, qHTS; activity change, negative = cytotoxicity: at 92.2 µM (top of the series);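 note: plate controls were DMSO alone for no effect and tamoxifen positive control for full effect; nearly all actives have a fitted effect of over 25% in size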
How it was run: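 NIH 3T3 mouse embryo fibroblasts (1000 cells/well) were plated in complete medium and treated with compound for 40 hr at 37 °C. Viability was read as intracellular ATP by CellTiter-Glo luminescence; AC50 values came from Hill-equation fits of concentration-response data.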

[8] = Cell Viability - HUV-EC-C (AID 542); note: % is set by controls: 0 for no effect and ±100 for the full control effect; nearly all actives have a fitted effect of over 35% in size
How it was run: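 HUV-EC-C normal human vascular endothelial cells, 1000 cells/well, pre-incubated 5 hr at 37 °C, then exposed to compounds for 40 hr at 37 °C in complete medium. Viability measured as intracellular ATP by CellTiter-Glo luminescence; AC50 from Hill fits.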

[9] = Cell Viability - SH-SY5Y (AID 544); conditions: SH-SY5Y neuroblastoma cell viability; viability change, negative = cytotoxic: at 92.2 µM (top of the series); note: nearly all actives have a fitted effect of over 55% in size
How it was run: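 Human neuroblastoma SH-SY5Y cells (1500/well) in complete medium were exposed to compounds for 40 hr at 37 °C; intracellular ATP was then quantified by CellTiter-Glo luminescence after 20 min at room temperature. AC50 came from Hill-equation concentration-response fits.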

[10] = Cell Viability - Renal Proximal Tubule (AID 545); conditions: renal proximal tubule cells viability; at 91.7 µM (top of the series), primary cells of rat origin unless noted; note: nearly all actives have a fitted effect of over 40% in size
How it was run: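 Viability taken as intracellular ATP (CellTiter-Glo luminescence) after 40 hr, 37 °C compound treatment of primary proximal tubule cells from rat kidney, 1000 cells/well; Hill-equation fits of qHTS concentration-response data gave AC50.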

[11] = Cell Viability - Mesenchymal (AID 546);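 note: cells exposed to compound for 40 hours before reading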
How it was run: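 Normal human renal glomerulus-derived kidney mesenchymal cells, 1000 per well in complete medium, were treated with compounds for 40 hr at 37 °C. Viability was read as intracellular ATP by CellTiter-Glo luminescence; AC50 values came from Hill-equation fits of qHTS concentration-response data.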

[12] = Cellular Toxicity (caspase-3) HepG2 (AID 654);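 note: cells exposed to compound for 16 hours before reading; 0% = DMSO alone and 100% = caspase signal from 100 µM tamoxifen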
How it was run: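 HepG2 cells (1500/well) in complete medium were treated with compounds for 16 hr at 37 °C. Caspase-3/7 activity was then read as luminescence from peptide-aminoluciferin cleavage. AC50 came from Hill fits, normalized to DMSO and 100 uM tamoxifen.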

[13] = Cellular Toxicity (caspase-3) Jurkat (AID 655); conditions: Jurkat caspase-3 activation, luminescence, DMSO = 0%, tamoxifen = 100%; at 92.2 µM (top of the series);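 note: cells exposed to compound for 16 h at 37 °C before reading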
How it was run: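 Luminescent Caspase-Glo 3/7 read-out (20 min, room temperature) after 16 h compound treatment at 37 C of 5000 Jurkat cells per well. AC50 derived by Hill-equation fitting, scaled between DMSO basal and 100 uM tamoxifen stimulation.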

[14] = Cellular Toxicity (caspase-3) HUV-EC-C (AID 656)
How it was run: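 Luminescent Caspase-Glo 3/7 readout after 16 h, 37 °C compound exposure of HUV-EC-C endothelial cells, 1000 per well, complete medium. AC50 derived by Hill fitting, with DMSO as baseline and 100 uM tamoxifen as full activation.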

[15] = Cellular Toxicity (caspase-3) SHSY5Y (AID 657)
How it was run: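 Luminescent Caspase-Glo 3/7 read-out, 1 hr room temperature, follows 16 hours of compound treatment of SH-SY5Y cells at 37 °C. Normalization: DMSO basal, 10 uM staurosporine as 100%; AC50 values from Hill-equation concentration-response fits.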

[16] = Cellular Toxicity (caspase-3) BJ (AID 658);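 note: 0% = DMSO basal and 100% = 10 µM staurosporine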
How it was run: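 Luminescent aminoluciferin-substrate cleavage reports caspase 3/7 activity in normal human BJ fibroblasts after 16 hr compound exposure at 37 °C. Normalized to DMSO (basal) and 10 uM staurosporine (100%); AC50 from Hill fit of concentration-response.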

[17] = Cellular Toxicity (caspase-3) MRC-5 (AID 659);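 note: 0% = DMSO basal and 100% = 10 µM staurosporine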
How it was run: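 Luminescence from caspase-cleaved aminoluciferin substrate (Caspase-Glo 3/7, 1 hr RT) reports caspase 3/7 activity in MRC-5 lung fibroblasts after 16 hr compound exposure. Normalized to DMSO basal and 10 uM staurosporine as 100%; AC50 from Hill fits.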

[18] = Cellular Toxicity (caspase-3) Mesangial (AID 660);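 note: cells exposed to compound for 16 h before the caspase read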
How it was run: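 Human renal glomerular mesangial cells (1000/well) were treated with compounds for 16 h at 37 °C in complete medium, then caspase 3/7 activity was read by Caspase-Glo luminescence. Data were normalized to DMSO and 100 uM tamoxifen; AC50 from Hill fits.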

[19] = Cellular Toxicity (caspase-3) SK-N-SH (AID 661);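 note: 0% = DMSO basal and 100% = 10 µM staurosporine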
How it was run: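 SK-N-SH human neuroblastoma cells (1500/well) were treated with compounds for 16 hr at 37 °C in complete medium; caspase 3/7 activity was read by Caspase-Glo luminescence. AC50 came from Hill fits of data normalized to DMSO and 10 uM staurosporine.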

[20] = Cellular Toxicity (caspase-3) H-4-II-E (AID 663);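 note: cells exposed to compound for 16 hr before readout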
How it was run: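 Luminescence from caspase-cleaved aminoluciferin substrate, read 20 min after reagent addition, reports caspase 3/7 activation in rat H-4-II-E cells after 16 hr compound exposure. Normalized to DMSO (basal) and 100 uM tamoxifen (100%); AC50 from Hill fits.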

[21] = Cellular Toxicity (caspase-3) Hek293 (AID 664);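 note: cells exposed to compound for 16 h at 37 °C before readout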
How it was run: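 HEK293 cells were exposed to compounds in complete medium for 16 hr at 37 °C, then caspase-3/7 activity was read by Caspase-Glo 3/7 luminescence after 20 min at room temperature. Data normalized to DMSO and 100 uM tamoxifen; AC50 from Hill fits.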

Clc1cc(Cl)c(-c2cc(Cl)c(Cl)cc2Cl)cc1Cl
inactive: Potency [1] > 92 µM | Potency [2] > 92 µM | Potency [3] > 92 µM | Potency [5] > 92 µM | activity change, negative = cytotoxicity [7] -24.8% | Potency [8] | Potency [9] | activity change, negative = cytotoxicity [10] -5.09% [at 91.7 µM] | outcome [11] | outcome [12] | caspase-3 activation [13] 0.996% | outcome [14] | outcome [15] | outcome [16] | outcome [17] | outcome [18] | outcome [19] | outcome [20] | outcome [21]
active: Potency [4] 24.3 µM | activity change, negative = cytotoxicity [6] -93.1%
